Our source for the binding signal values is PMC7862700, “An all-to-all approach to the identification of sequence-specific readers for epigenetic DNA modifications on cytosine”.

Holding throughout (test): DAPPL (digital affinity profiling via proximity ligation, sequencing); 10 mM Tris-HCl pH 7.5, 50 mM NaCl, 1 mM DTT, 4% glycerol, room temperature, 30 min; GST-TFs on glutathione beads, 16-mer random dsDNA library, 0.1% formaldehyde crosslink after washing; high values mean tight binding
Holding throughout (details): protein: recombinant; tags: N-terminal GST; dsDNA, one strand shown

The target in one assay is T1, ELK1 (Homo sapiens, UniProt P19419 1-428).
T1 sequence: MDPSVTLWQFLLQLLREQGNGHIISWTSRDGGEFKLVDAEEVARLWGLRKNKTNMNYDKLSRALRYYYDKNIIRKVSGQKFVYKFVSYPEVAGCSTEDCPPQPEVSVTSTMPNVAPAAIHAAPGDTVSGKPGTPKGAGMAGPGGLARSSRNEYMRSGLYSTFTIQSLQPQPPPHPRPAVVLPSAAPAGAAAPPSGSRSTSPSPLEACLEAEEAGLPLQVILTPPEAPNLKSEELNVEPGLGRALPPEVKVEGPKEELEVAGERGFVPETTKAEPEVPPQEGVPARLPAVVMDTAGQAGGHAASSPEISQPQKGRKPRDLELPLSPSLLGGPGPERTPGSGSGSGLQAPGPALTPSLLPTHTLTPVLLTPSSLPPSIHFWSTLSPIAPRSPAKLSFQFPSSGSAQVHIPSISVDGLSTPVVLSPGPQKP
The gist of the method:
(§1)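 GST fusions of human transcription factors were expressed in yeast and captured with glutathione beads. Once given DNA barcodes and pooled alongside a tag-only sample, they were incubated for 30 min at room temperature with 200 nmole of a random double-stranded 16-mer DNA library in Tris/NaCl/DTT/glycerol buffer, then washed, crosslinked (0.1% formaldehyde), proximity-ligated, PCR-amplified and sequenced on an Illumina NextSeq500. The binding signal of each hexamer is its read frequency for a factor divided by its frequency for the tag-only sample.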

A further assay concerns the target T2, GABPA (Homo sapiens, UniProt Q06546 1-454).
T2 sequence: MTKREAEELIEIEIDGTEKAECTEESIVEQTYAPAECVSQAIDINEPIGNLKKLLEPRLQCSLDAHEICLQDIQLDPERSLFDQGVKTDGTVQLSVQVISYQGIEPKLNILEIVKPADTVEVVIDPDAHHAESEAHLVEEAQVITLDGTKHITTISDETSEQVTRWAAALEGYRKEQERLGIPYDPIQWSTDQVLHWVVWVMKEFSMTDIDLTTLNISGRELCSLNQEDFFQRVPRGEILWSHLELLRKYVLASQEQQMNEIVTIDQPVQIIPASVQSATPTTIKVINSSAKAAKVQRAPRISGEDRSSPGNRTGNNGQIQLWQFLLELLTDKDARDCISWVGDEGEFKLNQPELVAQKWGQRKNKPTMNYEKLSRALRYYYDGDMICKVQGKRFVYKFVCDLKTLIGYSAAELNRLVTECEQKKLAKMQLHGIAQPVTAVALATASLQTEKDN
The gist of the method:
as §1

The target of another assay is T3, ERG (Homo sapiens, UniProt P11308 1-479).
T3 sequence: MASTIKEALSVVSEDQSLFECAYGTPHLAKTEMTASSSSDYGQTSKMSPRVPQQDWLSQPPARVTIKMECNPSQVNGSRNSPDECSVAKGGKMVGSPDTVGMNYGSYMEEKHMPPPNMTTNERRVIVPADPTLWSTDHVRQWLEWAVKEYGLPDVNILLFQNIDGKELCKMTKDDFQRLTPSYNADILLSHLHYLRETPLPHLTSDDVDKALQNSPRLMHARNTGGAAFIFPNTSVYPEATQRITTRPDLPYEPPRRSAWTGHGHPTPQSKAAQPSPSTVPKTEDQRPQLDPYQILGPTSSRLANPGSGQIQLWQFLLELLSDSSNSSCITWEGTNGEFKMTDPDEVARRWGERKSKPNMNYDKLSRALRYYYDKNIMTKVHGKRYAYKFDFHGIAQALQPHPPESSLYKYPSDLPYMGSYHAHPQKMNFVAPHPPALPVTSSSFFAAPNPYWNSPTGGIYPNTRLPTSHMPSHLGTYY
The gist of the method: as §1

Another assay has as its target T4, FEV (Homo sapiens, UniProt Q99581 1-238).
T4 sequence: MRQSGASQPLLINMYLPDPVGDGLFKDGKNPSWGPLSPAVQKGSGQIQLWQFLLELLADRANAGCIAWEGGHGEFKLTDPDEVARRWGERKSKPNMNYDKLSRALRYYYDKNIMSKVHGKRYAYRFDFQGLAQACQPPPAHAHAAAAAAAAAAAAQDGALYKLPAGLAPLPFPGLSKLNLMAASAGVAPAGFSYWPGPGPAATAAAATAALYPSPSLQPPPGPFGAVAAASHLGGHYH
In outline:
as §1

Another assay addresses ETV5 (Homo sapiens, UniProt P41161 1-510). The gist of the method:
as §1

Another assay deals with ELF4 (Homo sapiens, UniProt Q99607 1-663). The gist of the method:
as §1

The target of the next assay is T5, ELF3 (Homo sapiens, UniProt P78545 1-371).
T5 sequence: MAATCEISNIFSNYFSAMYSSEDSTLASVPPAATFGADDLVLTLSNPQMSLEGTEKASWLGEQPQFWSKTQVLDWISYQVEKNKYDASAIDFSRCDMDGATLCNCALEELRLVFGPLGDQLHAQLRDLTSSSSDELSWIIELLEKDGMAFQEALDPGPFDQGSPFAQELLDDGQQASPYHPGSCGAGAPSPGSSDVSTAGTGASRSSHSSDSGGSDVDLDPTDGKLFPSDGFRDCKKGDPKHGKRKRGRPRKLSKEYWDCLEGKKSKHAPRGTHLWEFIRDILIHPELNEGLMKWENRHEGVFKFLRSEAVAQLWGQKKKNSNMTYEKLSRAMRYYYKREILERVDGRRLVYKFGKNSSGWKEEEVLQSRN
In outline: as §1

In a further assay the target is ETV1 (Homo sapiens, UniProt P50549 1-477). In outline:
as §1

For the next assay, the target named is T6, ETV3L (Homo sapiens, UniProt Q6ZN32 1-361).
T6 sequence: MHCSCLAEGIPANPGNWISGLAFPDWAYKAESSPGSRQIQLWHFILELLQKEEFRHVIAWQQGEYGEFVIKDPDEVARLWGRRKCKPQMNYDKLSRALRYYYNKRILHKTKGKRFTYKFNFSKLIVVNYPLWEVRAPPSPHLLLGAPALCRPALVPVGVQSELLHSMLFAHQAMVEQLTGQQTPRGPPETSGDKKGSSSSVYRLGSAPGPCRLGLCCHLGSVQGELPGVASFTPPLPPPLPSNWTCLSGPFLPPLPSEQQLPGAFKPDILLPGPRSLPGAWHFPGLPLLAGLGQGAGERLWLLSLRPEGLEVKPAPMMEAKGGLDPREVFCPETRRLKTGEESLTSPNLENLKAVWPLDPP
The gist of the method:
as §1

The next assay has as its target T7, ETS2 (Homo sapiens, UniProt P15036 1-469).
T7 sequence: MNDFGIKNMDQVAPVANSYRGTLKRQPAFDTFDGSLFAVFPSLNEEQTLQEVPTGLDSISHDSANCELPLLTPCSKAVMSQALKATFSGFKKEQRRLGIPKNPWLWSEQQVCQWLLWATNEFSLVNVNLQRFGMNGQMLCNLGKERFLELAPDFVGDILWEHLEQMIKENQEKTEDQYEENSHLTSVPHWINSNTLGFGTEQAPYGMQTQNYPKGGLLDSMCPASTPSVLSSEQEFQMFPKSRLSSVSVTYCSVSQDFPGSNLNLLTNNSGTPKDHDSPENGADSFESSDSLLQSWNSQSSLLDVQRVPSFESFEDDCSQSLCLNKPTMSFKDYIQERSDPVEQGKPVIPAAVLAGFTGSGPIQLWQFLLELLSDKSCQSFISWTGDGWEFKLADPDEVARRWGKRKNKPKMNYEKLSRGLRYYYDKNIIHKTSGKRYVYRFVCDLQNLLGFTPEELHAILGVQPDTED
In outline: as §1

Another assay has as its target T8, ETV7 (Homo sapiens, UniProt Q9Y603 1-341).
T8 sequence: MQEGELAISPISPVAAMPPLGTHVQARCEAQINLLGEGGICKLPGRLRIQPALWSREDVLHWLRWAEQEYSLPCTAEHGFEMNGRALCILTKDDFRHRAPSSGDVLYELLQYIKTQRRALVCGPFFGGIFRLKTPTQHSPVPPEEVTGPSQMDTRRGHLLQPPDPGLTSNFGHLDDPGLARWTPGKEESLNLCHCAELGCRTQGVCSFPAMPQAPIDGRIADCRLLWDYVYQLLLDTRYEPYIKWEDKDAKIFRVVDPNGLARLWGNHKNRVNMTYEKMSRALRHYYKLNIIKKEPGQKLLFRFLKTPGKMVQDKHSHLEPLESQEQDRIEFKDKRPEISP
The gist of the method: as §1

A further assay concerns the target ELF1 (Homo sapiens, UniProt P32519 1-619). The gist of the method: as §1
A further assay has as its target SPI1 (Homo sapiens, UniProt P17947 1-270). The gist of the method: as §1
In a further assay the target is SPIB (Homo sapiens, UniProt Q01892 1-262). In outline:
as §1

Another assay deals with T9, ETV2 (Homo sapiens, UniProt O00321 1-342).
T9 sequence: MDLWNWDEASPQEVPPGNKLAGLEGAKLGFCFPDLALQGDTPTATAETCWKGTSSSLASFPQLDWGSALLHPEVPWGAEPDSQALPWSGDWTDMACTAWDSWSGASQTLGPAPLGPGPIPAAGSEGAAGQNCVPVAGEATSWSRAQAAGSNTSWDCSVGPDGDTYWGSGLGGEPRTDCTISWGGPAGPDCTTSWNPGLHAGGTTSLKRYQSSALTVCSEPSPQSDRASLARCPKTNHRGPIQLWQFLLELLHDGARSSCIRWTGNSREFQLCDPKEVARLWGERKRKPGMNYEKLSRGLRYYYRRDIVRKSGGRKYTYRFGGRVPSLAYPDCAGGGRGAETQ
In outline: as §1

The next assay has as its target T10, ERF (Homo sapiens, UniProt P50548 1-548).
T10 sequence: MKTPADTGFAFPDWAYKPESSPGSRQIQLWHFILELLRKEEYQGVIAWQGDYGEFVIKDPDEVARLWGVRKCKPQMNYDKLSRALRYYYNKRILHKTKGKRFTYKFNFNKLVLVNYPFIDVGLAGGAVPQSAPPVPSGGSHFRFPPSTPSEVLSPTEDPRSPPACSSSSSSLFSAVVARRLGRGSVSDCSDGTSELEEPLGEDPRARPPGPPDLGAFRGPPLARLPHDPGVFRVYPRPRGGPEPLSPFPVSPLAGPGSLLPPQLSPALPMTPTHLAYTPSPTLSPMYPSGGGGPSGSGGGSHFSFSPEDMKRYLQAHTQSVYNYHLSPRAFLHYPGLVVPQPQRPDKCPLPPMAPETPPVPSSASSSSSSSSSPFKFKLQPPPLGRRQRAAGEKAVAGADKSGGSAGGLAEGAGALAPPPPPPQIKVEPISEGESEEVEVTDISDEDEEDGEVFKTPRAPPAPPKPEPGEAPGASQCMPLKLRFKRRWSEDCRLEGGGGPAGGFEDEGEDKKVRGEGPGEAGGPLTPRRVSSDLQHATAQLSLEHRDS
In outline: as §1

A further assay addresses T11, ETV3 (Homo sapiens, UniProt P41162-2 1-143).
T11 sequence: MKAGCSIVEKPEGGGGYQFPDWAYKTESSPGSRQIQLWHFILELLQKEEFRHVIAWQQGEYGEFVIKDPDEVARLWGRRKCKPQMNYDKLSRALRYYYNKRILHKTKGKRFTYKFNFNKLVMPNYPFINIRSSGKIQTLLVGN
The gist of the method:
as §1

The target in a further assay is ETV6 (Homo sapiens, UniProt P41212 1-452). In outline:
as §1

Chain of ETV5 (P41161 whole entry): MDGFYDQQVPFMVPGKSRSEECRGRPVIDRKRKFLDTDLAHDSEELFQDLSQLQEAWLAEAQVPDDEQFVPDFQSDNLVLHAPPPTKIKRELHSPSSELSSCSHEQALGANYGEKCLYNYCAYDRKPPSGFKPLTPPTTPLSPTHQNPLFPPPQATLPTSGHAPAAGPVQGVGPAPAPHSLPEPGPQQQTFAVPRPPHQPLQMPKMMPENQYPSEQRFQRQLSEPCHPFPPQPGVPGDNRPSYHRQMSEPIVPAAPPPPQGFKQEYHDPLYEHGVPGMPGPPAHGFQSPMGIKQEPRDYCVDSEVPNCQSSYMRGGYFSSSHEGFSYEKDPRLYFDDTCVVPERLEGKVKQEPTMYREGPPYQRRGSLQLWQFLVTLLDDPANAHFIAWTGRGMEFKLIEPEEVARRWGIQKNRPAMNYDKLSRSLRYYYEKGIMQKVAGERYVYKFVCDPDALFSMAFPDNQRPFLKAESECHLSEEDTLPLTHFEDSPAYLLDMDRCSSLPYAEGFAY
Chain of ELF4 (Q99607 whole entry): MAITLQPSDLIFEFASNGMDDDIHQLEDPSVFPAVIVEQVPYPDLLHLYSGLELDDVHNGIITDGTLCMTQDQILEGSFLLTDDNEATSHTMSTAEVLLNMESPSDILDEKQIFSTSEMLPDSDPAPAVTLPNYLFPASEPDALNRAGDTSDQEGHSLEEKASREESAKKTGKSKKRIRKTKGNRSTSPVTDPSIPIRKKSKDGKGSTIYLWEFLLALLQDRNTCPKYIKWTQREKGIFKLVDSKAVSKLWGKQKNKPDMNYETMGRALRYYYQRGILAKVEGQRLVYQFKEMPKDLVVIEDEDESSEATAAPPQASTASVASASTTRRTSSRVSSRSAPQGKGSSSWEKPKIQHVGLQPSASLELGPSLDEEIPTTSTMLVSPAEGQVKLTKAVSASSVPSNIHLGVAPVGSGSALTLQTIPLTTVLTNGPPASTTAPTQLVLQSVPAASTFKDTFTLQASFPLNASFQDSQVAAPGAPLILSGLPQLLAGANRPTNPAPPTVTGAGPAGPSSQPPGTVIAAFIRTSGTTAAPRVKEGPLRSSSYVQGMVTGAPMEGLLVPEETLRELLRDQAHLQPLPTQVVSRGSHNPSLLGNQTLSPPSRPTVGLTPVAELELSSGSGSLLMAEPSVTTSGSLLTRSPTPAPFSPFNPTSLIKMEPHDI
Chain of ETV6 (P41212 whole entry): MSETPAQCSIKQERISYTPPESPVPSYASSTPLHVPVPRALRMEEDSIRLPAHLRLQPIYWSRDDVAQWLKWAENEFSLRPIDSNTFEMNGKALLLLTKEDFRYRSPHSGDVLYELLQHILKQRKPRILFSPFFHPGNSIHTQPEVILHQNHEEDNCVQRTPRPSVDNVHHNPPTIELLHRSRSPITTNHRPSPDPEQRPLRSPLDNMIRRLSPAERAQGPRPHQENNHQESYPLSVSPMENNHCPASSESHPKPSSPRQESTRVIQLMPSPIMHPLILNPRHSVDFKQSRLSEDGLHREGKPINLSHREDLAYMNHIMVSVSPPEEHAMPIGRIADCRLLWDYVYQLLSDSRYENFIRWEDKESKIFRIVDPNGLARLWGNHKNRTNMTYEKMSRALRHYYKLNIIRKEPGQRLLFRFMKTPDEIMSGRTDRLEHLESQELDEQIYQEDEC
Chain of ETV1 (P50549 whole entry): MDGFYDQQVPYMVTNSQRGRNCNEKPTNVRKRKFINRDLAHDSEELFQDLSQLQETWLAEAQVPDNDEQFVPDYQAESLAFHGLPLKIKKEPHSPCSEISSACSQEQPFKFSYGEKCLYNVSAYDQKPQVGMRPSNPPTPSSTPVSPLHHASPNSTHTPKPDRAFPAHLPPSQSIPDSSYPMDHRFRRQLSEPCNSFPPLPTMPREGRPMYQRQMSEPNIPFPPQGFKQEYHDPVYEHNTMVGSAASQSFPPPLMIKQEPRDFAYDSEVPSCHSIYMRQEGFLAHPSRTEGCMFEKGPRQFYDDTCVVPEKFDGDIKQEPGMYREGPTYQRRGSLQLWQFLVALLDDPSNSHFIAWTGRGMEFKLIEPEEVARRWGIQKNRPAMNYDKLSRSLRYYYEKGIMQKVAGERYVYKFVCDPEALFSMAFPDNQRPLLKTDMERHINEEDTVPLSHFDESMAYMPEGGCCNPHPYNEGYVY
Chain of SPIB (Q01892 whole entry): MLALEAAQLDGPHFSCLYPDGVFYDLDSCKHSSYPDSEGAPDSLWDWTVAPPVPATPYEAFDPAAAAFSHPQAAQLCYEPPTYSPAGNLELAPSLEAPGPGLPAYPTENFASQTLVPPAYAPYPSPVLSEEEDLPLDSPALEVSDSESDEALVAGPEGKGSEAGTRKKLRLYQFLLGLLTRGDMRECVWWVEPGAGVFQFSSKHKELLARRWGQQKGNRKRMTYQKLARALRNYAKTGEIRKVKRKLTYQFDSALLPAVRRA
Chain of ELF1 (P32519 whole entry): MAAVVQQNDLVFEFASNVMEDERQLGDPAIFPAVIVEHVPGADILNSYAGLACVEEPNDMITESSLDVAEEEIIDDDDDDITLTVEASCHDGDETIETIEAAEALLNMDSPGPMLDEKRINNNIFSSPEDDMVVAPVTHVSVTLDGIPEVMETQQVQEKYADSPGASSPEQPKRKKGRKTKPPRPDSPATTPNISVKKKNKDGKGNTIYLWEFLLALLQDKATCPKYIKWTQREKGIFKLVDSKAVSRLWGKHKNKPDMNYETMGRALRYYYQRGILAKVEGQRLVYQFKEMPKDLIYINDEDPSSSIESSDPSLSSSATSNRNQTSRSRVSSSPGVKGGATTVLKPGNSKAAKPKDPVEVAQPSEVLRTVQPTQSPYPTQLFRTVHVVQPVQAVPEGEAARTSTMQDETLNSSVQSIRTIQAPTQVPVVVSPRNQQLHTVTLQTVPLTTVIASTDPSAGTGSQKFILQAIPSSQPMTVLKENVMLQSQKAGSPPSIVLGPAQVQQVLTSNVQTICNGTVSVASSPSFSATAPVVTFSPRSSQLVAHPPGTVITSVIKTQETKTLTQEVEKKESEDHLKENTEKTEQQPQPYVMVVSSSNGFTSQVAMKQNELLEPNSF

For CAGCAT, the binding signal in the assay with ELK1 is 1 fold enrichment (6-mer frequency, TF over GST control); with GABPA, 1.03 fold enrichment (6-mer frequency, TF over GST control); with ERG, 1.03 fold enrichment (6-mer frequency, TF over GST control); with FEV, 1.04 fold enrichment (6-mer frequency, TF over GST control); with ETV5 it was 1.04 fold enrichment (6-mer frequency, TF over GST control); with ELF4, 1.05 fold enrichment (6-mer frequency, TF over GST control). Further, the binding signal with ELF3 is 1.07 fold enrichment (6-mer frequency, TF over GST control); with ETV1, 1.06 fold enrichment (6-mer frequency, TF over GST control); with ETV3L, 1.03 fold enrichment (6-mer frequency, TF over GST control); with ETS2 it was 1.03 fold enrichment (6-mer frequency, TF over GST control); in the assay with ETV7, 1.01 fold enrichment (6-mer frequency, TF over GST control).
As for CCGCAG, the binding signal in the assay with ELK1 is 1.09 fold enrichment (6-mer frequency, TF over GST control); with GABPA it was 1.13 fold enrichment (6-mer frequency, TF over GST control); in the assay with ERG it was 1.06 fold enrichment (6-mer frequency, TF over GST control); with ELF1 it was 1.01 fold enrichment (6-mer frequency, TF over GST control); with SPI1, 1.11 fold enrichment (6-mer frequency, TF over GST control); with SPIB, 1.21 fold enrichment (6-mer frequency, TF over GST control). Moreover, the binding signal with FEV was 1.08 fold enrichment (6-mer frequency, TF over GST control); with ETV5, 1.12 fold enrichment (6-mer frequency, TF over GST control); with ELF4, 1.07 fold enrichment (6-mer frequency, TF over GST control); with ETV2, 1.22 fold enrichment (6-mer frequency, TF over GST control); in the assay with ELF3, 1.19 fold enrichment (6-mer frequency, TF over GST control); in the assay with ERF it was 1.12 fold enrichment (6-mer frequency, TF over GST control). In addition, the binding signal with ETV3L was 1.02 fold enrichment (6-mer frequency, TF over GST control); with ETS2 it was 1.06 fold enrichment (6-mer frequency, TF over GST control); with ETV7, 1.12 fold enrichment (6-mer frequency, TF over GST control); in the assay with ETV3, 1.07 fold enrichment (6-mer frequency, TF over GST control); with ETV6, 1 fold enrichment (6-mer frequency, TF over GST control).
